The record followed here is PubChem BioAssay AID1458 (National Center for Advancing Translational Sciences (NCATS), 2008).

The whole screen tested about 210,000 compounds, of which about 5,900 (2.8%) were called active. Another 5% or so got no clear call; they are omitted. This is one part of a sample in which actives are shown more often than they occur. Unmarked numbers belong to inactive results. Calls follow the shape of the dose curve; as a rule, active = well fitted activation curve with a large enough effect; inconclusive = small, poorly fitted or top-dose-only effect; inactive = no such curve, though single readings can be large or run the other way.
Potency is read from the fitted curve at half-maximal effect.

This test can be described thus: qHTS Assay for Enhancers of SMN2 Splice Variant Expression. Also: nearly all actives have a fitted effect of over 55% in size. As to activity change, positive = activation: % of control where 0% means no effect. The settings on record: HEK293 SMN2-luciferase splicing reporter, luminescence, 30-36 h; series mostly up to 46.1 µM; activity change, positive = activation: at the top concentration. An outline of the steps: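 HEK293 cells carry an SMN2 minigene-luciferase reporter in which exon 7 inclusion puts luciferase in frame. Cells were seeded at 2000 cells/well, attached for 10-12 hours, then exposed to compounds for 30-36 hours at 37C before ONE-Glo luminescence.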
With `Cc1cc(Nc2ccccc2)n(C(=O)c2ccc(N)cc2)n1`, the Potency is 11.2 µM (active).
As to `COc1ccc(-c2cc(C(F)(F)F)nc(SCC(=O)N(C)Cc3ccccc3)n2)cc1OC`, the “activity change, positive = activation” value is -25.9%.
With `COC(=O)c1sccc1NC(=O)c1csc2c1CCCC2`, the “activity change, positive = activation” value was 32.6%.
Same read-out and setting: next, `O=C(c1ccccc1F)N1CCC(c2nc3c(nnn3Cc3cccc(F)c3)c(=O)[nH]2)CC1`: 3.36%.
Take `O=C(Nc1cc(C(F)(F)F)ccc1Cl)c1ccc2c(c1)CCN2S(=O)(=O)c1ccccc1`: the “activity change, positive = activation” value is 2.17%.
On the same count and under the same terms, to `COc1ccc(-c2nc3nc(C)cc(C)n3c2Nc2c(C)cccc2C)cc1` belongs 6.57%.
Turning to `Cc1cccc(NC(=O)Cn2c(C(F)(F)F)nc3ccccc32)c1C`, the “activity change, positive = activation” value was -13.6%.
For the compound `COc1ccc(NC(=O)c2ccccc2[N+](=O)[O-])cc1OC`, the “activity change, positive = activation” value was 16.3%.
The same measure, in the same setting: to `CCc1ccccc1N1CC(c2nc3ccccc3n2CCCCOc2ccccc2)CC1=O` (configuration not stated) belongs -26.7%; to `O=C(NC1=NCCS1)[C@H](Cc1ccccc1)N1C(=O)c2ccccc2C1=O`, -21.6%.
Take `Cc1cc(NC(=O)Nc2ccccc2)n(-c2ccccc2)n1`: the “activity change, positive = activation” value was -28%.
Take `COc1ccc(CCNC(=O)c2cc(-c3ccc4c(c3)OCO4)on2)cc1OC`: the “activity change, positive = activation” value is 1.05%.
The same measure, in the same setting: next, `O=C(Nc1cccc(Cl)c1N1CCOCC1)c1ccc2c(c1)OCCO2`: -0.872%.
Still for that read-out and setting: next, `O=C(Nc1cccc([N+](=O)[O-])c1)c1ccc2c(c1)OCO2`: 29.6%.
Regarding `COc1cccc(C(=O)Nc2ccc(NC(=O)c3ccco3)cn2)c1`, the “activity change, positive = activation” value is -2.24%.
Turning to `CC(=O)c1sc(N/N=C/c2ccc(C(C)C)cc2)nc1C`, the Potency is 17.8 µM (active).
`Cc1ccc(Cl)cc1NC(=O)C1CCCN(c2cnccn2)C1` (configuration not stated): the “activity change, positive = activation” value was 1.66%.
As to `CCCCOc1ccc(-c2nnc(-c3ccco3)o2)cc1`, the Potency is 14.1 µM (active).
With `COCCNc1nc(N)c([N+](=O)[O-])c(NCCO)n1`, the “activity change, positive = activation” value is 19.4%.
Same read-out and setting: next, `Cc1cc(O)cc(O)c1C(=O)Cc1cnn(-c2ccccc2)c1`: -16.1%.
On to `Cc1ccc(Nc2ccccc2N)cc1`, for which the “activity change, positive = activation” value is 11.1%.
The same measure, in the same setting: to `CCOc1cc(NC(=O)c2ccccn2)c(OCC)cc1NC(=O)c1ccc(OC)cc1` belongs -2.18%.
Consider `CC(=O)c1sc(NC(=O)c2ccc(C)cc2)nc1C`, for which the Potency was 5.62 µM (active).
Take `CCc1cc2c(cc3c(=O)n(CC(=O)NCc4cccc(Cl)c4)nc(CC)n32)s1`: the “activity change, positive = activation” value was -8.46%.
Consider `Cc1cccc(CSc2ccc(-c3cccs3)nn2)c1`, for which the Potency is 20 µM (active).
For the compound `COc1cc(SC)ccc1C(=O)NCCOc1ccccc1Cl`, the Potency was 12.6 µM (active).
Consider `O=C(Nc1ccc2c(c1)OCCO2)C(c1ccc(F)cc1)N1CCCCC1` (configuration not stated), for which the “activity change, positive = activation” value is -13.3%.
The same measure, in the same setting: next, `O=C(CSc1ncc(S(=O)(=O)c2ccc(Br)cc2)c(=O)[nH]1)Nc1ccc2c(c1)OCCO2`: -4.42%; `O=C(Nc1nc(-c2ccc(-c3ccccc3)cc2)cs1)c1cnccn1`: -28.6%.
The same measure, in the same setting: next, `O=C(CS(=O)(=O)Cc1ccccc1)NCC1CCCO1` (configuration not stated): -7.83%; `O=C(NCc1ccccn1)c1c(O)c2c([nH]c1=O)CCCC2`: -17.7%.
As for `COC(=O)c1cc(NC(=O)c2sc3ccccc3c2Cl)cc(C(=O)OC)c1`, the “activity change, positive = activation” value is -2.69%.
For the compound `CCN(CCCNC(=O)c1cc(Nc2ccc(OC)cc2)nc2ccccc12)c1cccc(C)c1`, the “activity change, positive = activation” value is -7.3%.
Same read-out and setting: next, `CCOc1ccc2oc(=O)cc(CN3CCN(C(=O)c4ccc(F)cc4)CC3)c2c1`: -15.9%.
With `c1ccc(CSc2nnc(-c3ccco3)c(-c3ccco3)n2)cc1`, the “activity change, positive = activation” value was -1.17%.
As for `COc1ccc(-c2csc(NC(=O)COC(=O)Cc3ccc(Cl)cc3Cl)n2)cc1`, the Potency was 11.2 µM (active).
Turning to `Cc1nc(C)c(-c2csc(NCCc3ccccc3)n2)s1`, the “activity change, positive = activation” value is -52.2%.
Same read-out and setting: to `CCSc1ccccc1C(=O)Nc1ccc2c(c1)OCO2` belongs 27.2%.
For the compound `O=C(Nc1ccc(Cl)cn1)c1cnn2cccnc12`, the Potency was 11.2 µM (active).
In the case of `CCCOc1ccccc1-c1nc(SCCC(=O)O)n[nH]1`, the Potency was 7.08 µM (active).
In the case of `CCOc1cc(C)c(Cl)cc1S(=O)(=O)n1nnc2ccccc21`, the Potency was 17.8 µM (active).
`Cc1cccc(/C(N)=N/OC(=O)c2ccccc2Cl)c1`: the Potency is 11.2 µM (active).
For `COc1cc(C(=O)OCc2ccc([N+](=O)[O-])cc2)cc(OC)c1OC`, the “activity change, positive = activation” value was -2.26%.
Still for that read-out and setting: next, `COc1ccc(/C=C/c2nc(C#N)c(NCc3ccc(F)cc3)o2)cc1OC`: 4.34%; `CCN(CC)S(=O)(=O)c1ccc2c(c1)N(CC(=O)NCc1ccccc1)C(=O)CS2`: 13.4%; `Cc1ccc2cccc(NC(=O)c3cccc4ccccc34)c2n1`: -1.04%.
On to `CCc1ccccc1NC(=O)CSc1nnc(-c2ccncc2)o1`, for which the “activity change, positive = activation” value was 8.81%.
Still for that read-out and setting: next, `Cc1ccc(CN2COc3cc(C)c4c(oc(=O)c5ccccc54)c3C2)cc1`: -3.2%; `CCOc1ccc(C(=O)c2cn(Cc3ccc(F)cc3)c3ccc(F)cc3c2=O)cc1`: -2.97%.
With `COc1ccc(CNC(=O)c2cc3c(-c4ccccc4F)nn(C)c3s2)c(OC)c1`, the “activity change, positive = activation” value is -4.64%.
In the case of `CC(C)CC(=O)NC(=S)Nc1cc(C(=O)O)ccc1Cl`, the “activity change, positive = activation” value was 22.3%.
Turning to `c1ccc(-c2cn3cccnc3n2)cc1`, the “activity change, positive = activation” value was 5.81%.
